Measured values: PubChem BioAssay AID1159580 (chemical genetic matrix, 2015)
Out of some 5,500 compounds screened, about 2,000 (36%) were called active. Another 18% or so got no clear call; they are omitted. Rule as the data show it: active = normalized growth mostly below about 0.91 (no sharp cut-off); inconclusive = no clear call, values can overlap the other calls; inactive = mostly above about 0.92. The list shows a part of the results.

Test: chemical genetic growth profiling, strain panel (AID 1159580);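 also: tested at 20 µM; growth read once vehicle control cultures reached saturation at 30 °C; 1 = growth at the plate median or of vehicle wells; lower values mean less growth of the strain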
Details: growth OD
[1] = S. cerevisiae deletion strains, locus YAL013W, strain DEP1, active compounds read low
[2] = S. cerevisiae deletion strains, locus YHR030C, strain SLT2, active compounds read low
[3] = S. cerevisiae deletion strains, locus YJR075W, strain HOC1, active compounds read low
[4] = S. cerevisiae deletion strains, locus YMR307W, strain GAS1, active compounds read low
[5] = S. cerevisiae deletion strains, locus YNL322C, strain KRE1, active compounds read low
[6] = S. cerevisiae deletion strains, locus YPL055C, strain LGE1, active compounds read low
[7] = S. cerevisiae deletion strains, locus YPL241C, strain CIN2, active compounds read low

Measured: normalized growth

COc1ccccc1CC(=O)NC1CCN(Cc2ccccc2)CC1
inactive: [1] 1.01 | S. cerevisiae deletion strains, locus YBR229C, strain ROT2, active compounds read low 1 | S. cerevisiae deletion strains, locus YDL101C, strain DUN1, active compounds read low 1.01 | S. cerevisiae deletion strains, locus YDL134C, strain PPH21, active compounds read low 1.02 | S. cerevisiae deletion strains, locus YDR150W, strain NUM1, active compounds read low 0.993 | S. cerevisiae deletion strains, locus YEL061C, strain CIN8, active compounds read low 1.02 | S. cerevisiae deletion strains, locus YGR078C, strain PAC10, active compounds read low 1.01 | S. cerevisiae deletion strains, locus YGR229C, strain SMI1, active compounds read low 1.02 | [2] 0.943 | S. cerevisiae deletion strains, locus YHR087W, strain rtc3, active compounds read low 0.998 | S. cerevisiae deletion strains, locus YJR043C, strain POL32, active compounds read low 1.01 | [3] 1.02 | S. cerevisiae deletion strains, locus YKL190W, strain CNB1, active compounds read low 1.01 | S. cerevisiae deletion strains, locus YLR039C, strain RIC1, active compounds read low 0.947 | S. cerevisiae deletion strains, locus YLR058C, strain SHM2 (second series), active compounds read low 1.01 | S. cerevisiae deletion strains, locus YLR085C, strain ARP6, active compounds read low 1.04 | S. cerevisiae deletion strains, locus YLR262C, strain YPT6, active compounds read low 0.826 | S. cerevisiae deletion strains, locus YML094W, strain GIM5, active compounds read low 0.991 | S. cerevisiae deletion strains, locus YMR219W, strain ESC1, active compounds read low 1.01 | S. cerevisiae deletion strains, locus YMR263W, strain SAP30, active compounds read low 1.02 | [4] 1.11 | S. cerevisiae deletion strains, locus YNL153C, strain GIM3, active compounds read low 1.01 | S. cerevisiae deletion strains, locus YNL298W, strain CLA4 (second series), active compounds read low 1.04 | [5] 1 | S. cerevisiae deletion strains, locus YNR030W, strain Alg12, active compounds read low 1.02 | S. cerevisiae deletion strains, locus YOL006C, strain TOP1, active compounds read low 0.947 | [6] 1.01 | [7] 1.13 | S. cerevisiae deletion strains, locus YPR135W, strain CTF4, active compounds read low 1.07 | S. cerevisiae strains, strain wild type, active compounds read low 1.02

CC(C)Oc1cccnc1N(C)C1CCN(Cc2ccccc2)CC1
inactive: [1] 1.02 | S. cerevisiae deletion strains, locus YAL040C, strain CLN3, active compounds read low 0.983 | S. cerevisiae deletion strains, locus YCL061C, strain MRC1 (second series), active compounds read low 1 | S. cerevisiae deletion strains, locus YDR363W, strain ESC2, active compounds read low 1 | S. cerevisiae deletion strains, locus YER002W, strain NOP16, active compounds read low 0.967 | [3] 1.01 | [4] 1.03 | S. cerevisiae deletion strains, locus YNL128W, strain TEP1, active compounds read low 1.01 | S. cerevisiae deletion strains, locus YNL175C, strain NOP13, active compounds read low 0.991 | S. cerevisiae deletion strains, locus YNL197C, strain WHI3, active compounds read low 0.991 | S. cerevisiae deletion strains, locus YNL224C, strain SQS1, active compounds read low 1 | [5] 1.01 | S. cerevisiae deletion strains, locus YOR083W, strain WHI5 (second series), active compounds read low 0.976 | [6] 1 | [7] 1.01

COc1cc2oc3cc(OC)c(OC)c(CC=C(C)C)c3c(=O)c2c(O)c1CC=C(C)C
inactive: [2] 0.981 | S. cerevisiae deletion strains, locus YHR079C, strain IRE1, active compounds read low 0.988 | S. cerevisiae deletion strains, locus YJL095W, strain BCK1, active compounds read low 0.971 | S. cerevisiae deletion strains, locus YJR066W, strain TOR1, active compounds read low 0.934 | S. cerevisiae deletion strains, locus YLR113W, strain HOG1, active compounds read low 0.958 | S. cerevisiae deletion strains, locus YNL183C, strain NPR1, active compounds read low 0.919 | S. cerevisiae deletion strains, locus YOR231W, strain MKK1, active compounds read low 0.981 | S. cerevisiae deletion strains, locus YPL256C, strain CLN2, active compounds read low 0.992
